Experimental data taken from PubChem BioAssay AID485281 (National Center for Advancing Translational Sciences (NCATS), 2010).
In all, about 350,000 compounds went through this assay and about 260 (0.074%) were called active. Another 8% or so got no clear call; they are omitted. The entries come from a sample that favours actives as a whole. A number with no mark means an inactive call. Calls come from the whole dose curve; as a rule, active = well fitted inhibition curve with a large enough effect; inconclusive = small, poorly fitted or top-dose-only effect; inactive = no such curve, though single readings can be large or run the other way.

target: Ferritin light chain (Equus caballus) (UniProt P02791); test: qHTS Assay for Identification of Novel General Anesthetics; conditions: apoferritin/1-aminoanthracene competitive binding, fluorescence; series mostly up to 77.5 µM; activity change, negative = displacement: at the top concentration; note: nearly all actives have a fitted effect of over 20% in size
Sequence (P02791 2-175 limits assumed): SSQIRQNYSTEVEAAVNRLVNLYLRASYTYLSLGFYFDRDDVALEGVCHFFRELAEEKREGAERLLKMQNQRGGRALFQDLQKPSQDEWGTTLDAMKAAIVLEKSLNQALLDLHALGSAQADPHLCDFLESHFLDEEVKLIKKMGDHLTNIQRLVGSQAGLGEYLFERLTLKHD
Source text: Source: NIH Chemical Genomics Center [NCGC]
Assay Submitter: Roderic Eckenhoff, University of Pennsylvania
Screening Center PI: Christopher P. Austin, NIH
Probe Development: NIH Chemical Genomics Center [NCGC]
Anesthetic development has remained a largely empirical process. There are growing concerns about the cognitive effects of known general anesthetics and acceleration of the onset of neurodegenerative disease. The compounds' toxicity and multiple specific binding targets in the mammalian brain [4] has made them less attractive as drug leads. In this assay, a GABAergic mimetic model system, apoferritin and a profluorescent 1-aminoanthracene ligand (1-AMA), was used to construct a competitive binding assay for identification of novel general anesthetics. The assay was validated for 1-AMA using other known anesthetics, such as isoflurane (CID:3763) and propofol (CID: 4943), [6].
[1] S.L. Bianchi, T. Tran, C. Liu, S. Lin, Y. Li, J.M. Keller, R.G. Eckenhoff, and M.F. Eckenhoff, Brain and behavior changes in 12-month-old Tg2576 and nontransgenic mice exposed to anesthetics. Neurobiol Aging 29 (2008) 1002-10.
[2] Z. Xie, Y. Dong, U. Maeda, R.D. Moir, W. Xia, D.J. Culley, G. Crosby, and R.E. Tanzi, The inhalation anesthetic isoflurane induces a vicious cycle of apoptosis and amyloid beta-protein accumulation. J Neurosci 27 (2007) 1247-54.
[3] P. Honegger, and J.M. Matthieu, Selective toxicity of the general anesthetic propofol for GABAergic neurons in rat brain cell cultures.
[4] M.F. Eckenhoff, K. Chan, and R.G. Eckenhoff, Multiple specific binding targets for inhaled anesthetics in the mammalian brain. J Pharmacol Exp Ther 300 (2002) 172-9.
[5] C.A. Butts, J. Xi, G. Brannigan, A.A. Saad, S.P. Venkatachalan, R.A. Pearce, M.L. Klein, R.G. Eckenhoff, and I.J. Dmochowski, Identification of a fluorescent general anesthetic, 1-aminoanthracene. Proc Natl Acad Sci U S A 106 (2009) 6501-6.
[6] W.A. Lea, J. Xi, A. Jadhav, L. Lu, C.P. Austin, A. Simeonov, and R.G. Eckenhoff, A high-throughput approach for identification of novel general anesthetics. PLoS One 4 (2009) e7150.
Three uL of reagents (free 1-AMA (50% saturated solution of 1-aminoanthracene
in PBS) in columns 3, 4 as negative control and 1-AMA/apoferritin mixture (10 uM horse-spleen apoferritin in 50% saturated 1-aminoanthracene in PBS) in columns 1, 2, 5-48) was dispensed into 1536-well Greiner black assay plates. Compounds (23 nL) were transferred via Kalypsys pintool equipped with 1,536-pin array (10 nL slotted pins, V&P Scientific, San Diego, CA). Titration of the positive control, propofol, were delivered via pin transfer from separate control plates to the 2nd column of each assay plate. The starting concentration of the control, dissolved in DMSO, was at 160 mM, followed by two-fold dilution points in duplicate, for a total of 16 concentrations. The plates were incubated for 10 min at room temperature, and then read on an EnVision HTS multilabel reader (Perkin-Elmer, Waltham, MA) (end point read, 3 min/plate) using Fura2 BFP excitation filter (380 nm, bandwidth 10 nm) and fluorescein emission filter (535 nm, bandwidth 25 nm) set. A LANCE/DELFIA dichroic mirror with a cutoff wavelength at 400 nm was used to maximize signal accuracy and strength. Vehicle-only plates, with DMSO being pin-transferred to the entire column 5-48 compound area, were inserted uniformly at the beginning and the end of each library in order to monitor for and record any shifts in the background. Activity was computed as the normalized fluorescence response relative to free 1-AMA and 1-AMA/apoferritin complex values. Concentration-effect relationships were derived by using curve fitting algorithms developed in-house (http://ncgc.nih.gov/pub/openhts/). A four parameter Hill equation was fitted to the concentration-response data by minimizing the residual error between the modeled and observed responses.
% is set by controls: 0 for no effect and ±100 for the full control effect; potency is the fitted concentration of half-maximal effect.

SMILES | activity change, negative = displacement [%] | Potency
CC(Nc1ccc(-c2nc(-c3ccco3)no2)cc1[N+](=O)[O-])c1ccccc1 (centres undefined) | -15.1 | 
Nc1ccc(C(=O)OCC(=O)NC2CCS(=O)(=O)C2)cc1[N+](=O)[O-] (centres undefined) | -8.39 | 
CCN(CC)S(=O)(=O)c1nnc(NC(=O)COc2ccccc2Cl)s1 | -19.9 | 
COc1ccccc1CNC(=O)CCn1c(=O)c2ccccc2n(CC(=O)Nc2cccc(Cl)c2)c1=O | -10.4 | 
O=C(Nc1ccccc1F)C(c1ccccc1)N1Cc2ccccc2C1=O (centres undefined) | -7.39 | 
Nc1ccc(C(=O)OCC(=O)NC2CCCc3ccccc32)cc1[N+](=O)[O-] (centres undefined) |  | 20 µM (active)
CCCn1c2ccccc2c2cnn(CC(=O)NCC3CCN(Cc4ccc(C)cc4)CC3)c(=O)c21 | 2.12 | 
COc1ccc(-c2noc(CSc3nc4ccc(C)cc4[nH]3)n2)cc1 | -17.7 | 
O=C(NCc1ccccc1)C(=O)NCC(c1ccco1)S(=O)(=O)c1ccc(Cl)cc1 (centres undefined) | 0.676 | 
O=C(NCCCN1CCN(c2cccc(Cl)c2)CC1)c1nnc(Cc2ccc(F)cc2Cl)o1 | -1.63 | 
COc1ccc(NC(=O)CSc2nccn2Cc2ccc3c(c2)OCO3)cc1 | -10.6 | 
COc1cc2nc(SCc3ccc(F)cc3)n3nc(CCn4c(C)nc5ccccc54)nc3c2cc1OC | 26.5 | 
CC(C)S(=O)(=O)c1oc(-c2ccc(F)cc2)nc1S(=O)(=O)c1ccc(F)cc1 | -17 | 
COc1ccc(CCN2C(=O)N(c3cccc(OC)c3)C(=O)C2CC(=O)Nc2ccccc2)cc1 (centres undefined) | 85.6 | 
O=C(O)c1ccccc1-c1ccccc1C(=O)NCCc1ccccc1 | -2.83 | 
COc1ccc(-c2onc(C)c2C)cc1S(=O)(=O)NCCc1ccccc1 | -9.42 | 
Cc1ccc(CN2CCc3nc(N4CCN(C)CC4)ncc3C2)cc1 | 11.3 | 
CCCn1c2ccccc2c2cnn(CC(=O)N(CC)c3cc(C)ccc3C)c(=O)c21 | -5.87 | 
Cc1c(NC(=S)NCc2ccc(F)cc2)cccc1[N+](=O)[O-] | -8.7 | 
CC(=O)N1CCCc2cc(S(=O)(=O)N3CCC(C(=O)NCc4ccc(C)cc4)CC3)ccc21 | -10.5 | 
COc1ccc(-c2nc3nc(C)cc(C)n3c2Nc2c(C)cccc2C)cc1 | 275 | 
Cc1cc(OCC(=O)NCC2(N(C)C)CCCCC2)cc(C)c1Cl | -9.9 | 
CCN(CC)c1ccc(NC(=O)CN2CCN(CC(=O)Nc3ccc(Cl)cc3)CC2)cc1 | -11 | 
O=C(Nc1ccc(Br)cc1)c1ccc(Br)c(S(=O)(=O)NCc2ccccc2)c1 | -4.58 | 
O=C(CSc1nccn1C1CCCC1)Nc1cc(C(F)(F)F)ccc1Cl | -7.55 | 

SMILES | activity change, negative = displacement [%] | Potency
O=C(NCC12CC3CC(CC(C3)C1)C2)c1cc2nc(-c3ccccc3)cc(C(F)(F)F)n2n1 | -6.46 | 
COc1ccc(C2C(=O)N(C3CCCCC3)CC(=O)N2Cc2ccccc2Cl)cc1OC (centres undefined) | -5.68 | 
COc1ccc2c(c1)CCc1c(C(=O)Nc3cc(C)ccc3O)noc1-2 | -8.63 | 
COc1ccc(CCNC(=O)CCCCn2c(=O)c3ccccc3n(Cc3ccccc3C)c2=O)cc1OC | 23.4 | 
COc1cc2c(cc1OC)C(COc1ccc(F)cc1)N(C(=O)c1ccccc1F)CC2 (centres undefined) | -10 | 
COc1ccc(-c2cccc(NS(=O)(=O)c3cc(C)c(OC)c(C)c3C)c2)nn1 | -14.2 | 
CCc1cccc(C)c1NS(=O)(=O)c1ccc(-c2cc(C)no2)s1 | 3.74 | 
Cc1c(Cl)cccc1NC(=O)Cn1cc(C(=O)c2cccs2)c2ccccc21 | -3.85 | 
CCOc1ccc(C(=O)/C=C/c2cn(CC(O)CN3CCCCCC3)c3ccccc23)cc1 (centres undefined) | -7.92 | 
COc1ccc(C)cc1NC(=O)COCc1cc(-c2cccs2)on1 | 3.35 | 
COc1ccc(Nc2ncc3c(n2)CCN(C(=O)OC(C)(C)C)C3)cc1 | -0.4 | 
Cc1ccc(SCC(=O)Nc2ccc3oc(-c4ccccc4F)nc3c2)cc1 | -11.2 | 
COc1ccc(N2CCN(S(=O)(=O)c3ccc(-c4coc(C)n4)cc3)CC2)cc1 | -0.187 | 
O=C(NCC(c1cccnc1)N1CCc2ccccc21)c1cccc(C(F)(F)F)c1 (centres undefined) | -10 | 
CSc1ccc(CCNC(=O)c2ccc3c(c2)nc2n3CCOC2)cc1 | 2.01 | 
COc1cc(OC)c(NC(=O)N2CC3CCCN3c3ccccc32)cc1Cl (centres undefined) | -13.5 | 
CCCCCCSc1nsc(N)n1 |  | 8.91 µM (active)
CCn1c(C)c(C)c2cc(C(=O)NCCc3cc(OC)ccc3OC)ccc21 | -2.71 | 
O=C(CN1c2ccccc2S(=O)(=O)c2ccccc21)Nc1cccc(C(F)(F)F)c1 | 8.17 | 
COC(=O)c1ccc(NC(=O)CCc2c(C)nn(-c3ccc(N4CCCC4)nn3)c2C)cc1 | -7.89 | 
Cc1nn(C(C)C(=O)NCCc2ccccc2)c(=O)c2c1sc1ccccc12 (centres undefined) | 78.3 | 
CCOc1ccc(C(NC(=O)c2cc(OC)c(OC)c(OC)c2)c2cc(Cl)c3cccnc3c2O)cc1 (centres undefined) | -4.02 | 
CC(C)c1ccc(OCC(=O)N(Cc2ccc(N(C)C)cc2)C2CCS(=O)(=O)C2)cc1 (centres undefined) | 0.697 | 
O=C(Cn1nc(C(F)(F)F)c2c1CCCC2)Nc1ccc(Cl)cc1 | -13.6 | 
